About 79,000 compounds went through this panel and 15% of them were active in at least one assay; those are over-represented in the sample as a whole. Calls of active or inactive are those of the source. Rule as the data show it: active = growth inhibition above about 70%; inactive = the rest.
Tests used:
[1] = NCI Yeast Anticancer Drug Screen. Data for the rad52 strain (AID 147);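 also: 0% = growth of vehicle-treated control cultures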; conditions: S. cerevisiae rad52 mutant growth inhibition, active compounds read high
Outline: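 Yeast strain carrying a DNA damage repair alteration was exposed to test compounds. Growth inhibition was measured relative to vehicle-treated controls.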

[2] = NCI Yeast Anticancer Drug Screen. Data for the wt1 strain (AID 149);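 also: 0% = growth of vehicle-treated wt1 cultures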; conditions: S. cerevisiae wt1 strain (SPY 50644) growth inhibition, active compounds read high
Outline: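 Vehicle-normalised growth inhibition; strain wt1; compound exposure.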

[3] = NCI Yeast Anticancer Drug Screen. Data for the rad50EPP+ strain (AID 151);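 also: 0% = growth of vehicle-treated control cultures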; conditions: S. cerevisiae rad50 mutant strain, active compounds read high
Outline: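 Yeast strain carrying rad50 alteration (rad50EPP+) exposed to compounds; growth inhibition measured relative to vehicle-treated controls.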

[4] = NCI Yeast Anticancer Drug Screen. Data for the mgt1 strain (AID 153); conditions: S. cerevisiae mgt1 mutant growth inhibition, active compounds read high
Outline: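 Yeast mgt1 strain (DNA repair/cell-cycle alteration panel) exposed to compounds; growth inhibition measured relative to vehicle-treated controls.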

[5] = NCI Yeast Anticancer Drug Screen. Data for the rad50 strain (AID 155);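 also: 0% = growth of vehicle-only cultures of the same strain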; conditions: S. cerevisiae rad50 strain growth inhibition, active compounds read high
Outline: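 A DNA repair-deficient yeast mutant serves as the test organism; compound-induced growth inhibition is calculated against vehicle-treated cells.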

[6] = NCI Yeast Anticancer Drug Screen. Data for the mec2-1 strain (AID 157); conditions: S. cerevisiae mec2-1 strain, active compounds read high
Outline: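 mec2-1 yeast strain, carrying an alteration in DNA damage repair or cell cycle control, was exposed to compounds; growth inhibition was measured relative to vehicle-treated controls.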

[7] = NCI Yeast Anticancer Drug Screen. Data for the rad14 strain (AID 159);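 also: 0% = growth of vehicle-treated control cultures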; conditions: S. cerevisiae rad14 strain growth inhibition, active compounds read high
Outline: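 Vehicle-treated cultures served as the baseline for growth inhibition of a DNA repair-mutant yeast strain exposed to each compound.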

[8] = NCI Yeast Anticancer Drug Screen. Data for the sgs1 mgt1 strain (AID 161);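 also: 0% = growth of cultures given vehicle only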; conditions: S. cerevisiae sgs1 mgt1 strain, active compounds read high
Outline: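 Compounds are added to genetically altered yeast, and growth is compared with cultures given vehicle alone to give percent inhibition.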

[9] = NCI Yeast Anticancer Drug Screen. Data for the CLN2oe strain (AID 163);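 also: 0% = growth of vehicle-only control cultures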; conditions: S. cerevisiae CLN2oe strain, active compounds read high
Outline: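 Yeast cells carrying a defined cell-cycle control alteration were exposed to test compounds. Growth inhibition was scored against vehicle-treated control cultures.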

[10] = NCI Yeast Anticancer Drug Screen. Data for the cln2 rad14 strain (AID 165);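 also: 0% = growth equal to vehicle treated cultures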; conditions: S. cerevisiae cln2 rad14 strain, active compounds read high
Outline: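 Yeast carrying cln2 and rad14 alterations (cell cycle control and DNA damage repair) were exposed to compounds. Growth inhibition was measured against vehicle-treated controls.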

[11] = NCI Yeast Anticancer Drug Screen. Data for the bub3 strain (AID 167); conditions: S. cerevisiae bub3 mutant strain, active compounds read high
Outline: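 Inhibition values come from growth of compound-treated mutant yeast normalised to vehicle-treated controls.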

[12] = NCI Yeast Anticancer Drug Screen. Data for the wt2 strain (AID 169);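 also: 0% = growth of vehicle-treated yeast cultures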; conditions: S. cerevisiae wt2 strain growth inhibition, active compounds read high
Outline: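 Yeast cells were exposed to test compounds, and growth inhibition was measured relative to vehicle-treated controls.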

[13] = NCI Yeast Anticancer Drug Screen. Data for the mlh1 strain (AID 171);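 also: 0% = growth of vehicle-treated control cultures of the same strain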; conditions: S. cerevisiae mlh1 strain growth inhibition, active compounds read high
Outline: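 Yeast carrying a defined genetic alteration in DNA damage repair or cell cycle control were exposed to test compounds. Growth inhibition was measured relative to vehicle-treated controls.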

[14] = NCI Yeast Anticancer Drug Screen. Data for the sgs1 strain (AID 173);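 also: 0% = growth of vehicle-only control cultures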; conditions: S. cerevisiae sgs1 mutant, active compounds read high
Outline: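 Yeast mutant strains carrying defined defects in DNA damage repair or cell cycle control were exposed to test compounds. Growth inhibition was scored against vehicle-treated controls.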

[15] = NCI Yeast Anticancer Drug Screen. Data for the mlh1 rad18 strain (AID 175); conditions: S. cerevisiae mlh1 rad18 strain growth inhibition, active compounds read high
Outline: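 Growth inhibition of the yeast strain was measured after compound exposure and expressed relative to vehicle-treated controls. The strain carries defined defects in DNA damage repair.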

[16] = NCI Yeast Anticancer Drug Screen. Data for the rad18 strain (AID 177); conditions: S. cerevisiae rad18 mutant growth inhibition, active compounds read high
Outline: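 Yeast carrying a defined DNA damage repair alteration were exposed to compounds. Growth inhibition was expressed relative to vehicle-treated controls.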

[17] = at 5.0 µM (retest, dose inferred, filed as 0.5)
[18] = at 50.0 µM (retest, dose inferred, filed as 5.0)

Measured: growth inhibition

Cc1ccc2ccc3cccc4ccc1c2c34
inactive: [1]; at 1.2 µM -1% | [1]; at 3.7 µM 0% | [1]; at 11.0 µM 5% | [1]; at 33.0 µM 23% | [1]; at 100.0 µM 27% | [2]; at 1.2 µM -2% | [2]; at 3.7 µM -2% | [2]; at 11.0 µM -3% | [2]; at 33.0 µM 2% | [2]; at 100.0 µM 15% | [3]; at 1.2 µM -2% | [3]; at 3.7 µM 4% | [3]; at 11.0 µM 20% | [3]; at 33.0 µM 33% | [3]; at 100.0 µM 31% | [4]; at 1.2 µM -1% | [4]; at 3.7 µM -1% | [4]; at 11.0 µM -3% | [4]; at 33.0 µM -3% | [4]; at 100.0 µM 18% | [5]; at 1.2 µM 4% | [5]; at 3.7 µM 49% | [5]; [17] -1% | [5]; at 11.0 µM 21% | [5]; at 33.0 µM 37% | [5]; [18] 41% | [5]; at 50.0 µM 25.6% | [5]; at 100.0 µM 66% | [6]; at 1.2 µM -1% | [6]; at 3.7 µM 0% | [6]; [17] 3% | [6]; at 11.0 µM 2% | [6]; at 33.0 µM 13% | [6]; [18] 12% | [6]; at 50.0 µM 4.75% | [6]; at 100.0 µM 26% | [7]; at 1.2 µM 1% | [7]; at 3.7 µM 0% | [7]; at 11.0 µM 3% | [7]; at 33.0 µM 14% | [7]; at 100.0 µM 23% | [8]; [17] -3% | [8]; [18] 20% | [8]; at 50.0 µM 10.6% | [9]; at 1.2 µM -7% | [9]; at 3.7 µM -2% | [9]; at 11.0 µM -4% | [9]; at 33.0 µM -13% | [9]; at 100.0 µM 13% | [10]; [17] -3% | [10]; [18] 6% | [10]; at 50.0 µM 14.2% | [11]; at 1.2 µM -1% | [11]; at 3.7 µM 0% | [11]; [17] 2% | [11]; at 11.0 µM 2% | [11]; at 33.0 µM 26% | [11]; [18] 44% | [11]; at 50.0 µM 61.5% | [11]; at 100.0 µM 58% | [12]; at 1.2 µM -1% | [12]; at 3.7 µM 7% | [12]; at 11.0 µM -3% | [12]; at 33.0 µM -2% | [12]; at 100.0 µM 18% | [13]; at 1.2 µM -2% | [13]; at 3.7 µM -2% | [13]; at 11.0 µM -5% | [13]; at 33.0 µM 3% | [13]; at 100.0 µM 30% | [14]; at 1.2 µM -3% | [14]; at 3.7 µM -1% | [14]; at 11.0 µM 2% | [14]; at 33.0 µM 23% | [14]; at 100.0 µM 42% | [15]; [17] -3% | [15]; [18] 52% | [16]; at 1.2 µM -4% | [16]; at 3.7 µM 0% | [16]; at 11.0 µM 11% | [16]; at 33.0 µM 60%
active: [15]; at 50.0 µM 70.3% | [16]; at 100.0 µM 82%

CCCCCCCCCCC(=O)Cl
active: [2]; at 100.0 µM 85% | [4]; at 100.0 µM 85% | [5]; [17] 100% | [5]; [18] 98% | [6]; [17] 100% | [6]; [18] 98% | [6]; at 100.0 µM 83% | [7]; at 100.0 µM 88% | [9]; at 100.0 µM 77% | [12]; at 100.0 µM 82% | [13]; at 100.0 µM 82% | [14]; at 100.0 µM 90% | [15]; [17] 100% | [15]; [18] 99% | [16]; at 100.0 µM 89%
inactive: [1]; at 1.2 µM 13% | [1]; at 3.7 µM 13% | [1]; at 11.0 µM 12% | [1]; at 33.0 µM 9% | [1]; at 100.0 µM 31% | [2]; at 1.2 µM 9% | [2]; at 3.7 µM -2% | [2]; at 11.0 µM -5% | [2]; at 33.0 µM -5% | [3]; at 1.2 µM 18% | [3]; at 3.7 µM 22% | [3]; at 11.0 µM 25% | [3]; at 33.0 µM 40% | [3]; at 100.0 µM 46% | [4]; at 1.2 µM -21% | [4]; at 3.7 µM -25% | [4]; at 11.0 µM -28% | [4]; at 33.0 µM -32% | [5]; at 1.2 µM 14% | [5]; at 3.7 µM 18% | [5]; at 11.0 µM 2% | [5]; at 33.0 µM 9% | [5]; at 50.0 µM 58.2% | [5]; at 100.0 µM 29% | [6]; at 1.2 µM -1% | [6]; at 3.7 µM 7% | [6]; at 11.0 µM -9% | [6]; at 33.0 µM -23% | [6]; at 50.0 µM 7.75% | [7]; at 1.2 µM -1% | [7]; at 3.7 µM -2% | [7]; at 11.0 µM -8% | [7]; at 33.0 µM 39% | [8]; [17] -18% | [8]; [18] 36% | [8]; at 50.0 µM 56.9% | [9]; at 1.2 µM -4% | [9]; at 3.7 µM -9% | [9]; at 11.0 µM -25% | [9]; at 33.0 µM -18% | [10]; [17] 36% | [10]; [18] 58% | [10]; at 50.0 µM 31.9% | [11]; at 1.2 µM -9% | [11]; at 3.7 µM -4% | [11]; [17] 16% | [11]; at 11.0 µM -34% | [11]; at 33.0 µM -33% | [11]; [18] 64% | [11]; at 50.0 µM 12.1% | [11]; at 100.0 µM 54% | [12]; at 1.2 µM 5% | [12]; at 3.7 µM 1% | [12]; at 11.0 µM -4% | [12]; at 33.0 µM -2% | [13]; at 1.2 µM 14% | [13]; at 3.7 µM 7% | [13]; at 11.0 µM 5% | [13]; at 33.0 µM 2% | [14]; at 1.2 µM 18% | [14]; at 3.7 µM 14% | [14]; at 11.0 µM 15% | [14]; at 33.0 µM 25% | [15]; at 50.0 µM -13.4% | [16]; at 1.2 µM 25% | [16]; at 3.7 µM 21% | [16]; at 11.0 µM 15% | [16]; at 33.0 µM 9%
